{"source": "PubChem BioAssay (NCATS)", "key": {"[1]": {"assay": "qHTS of pediatric cancer cell lines to identify multiple opportunities for drug repurposing: Confirmatory screen for OHS-50 cells (AID 1347128);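 further: compound exposure lasted 48 h at 37 degrees C; nearly all actives have a fitted effect of over 55% in size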; further: potency means the concentration at half of the fitted maximal effect", "outline": "(§1)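 Cells (500-1,000/well) rested 5 h, then received compounds for 48 h; metabolically active cells were measured by CellTiter-Glo luminescence. Final concentrations spanned up to 46 µM (MIPE, 11-point) or 0.59 nM-46 µM (NPC, 8-point) in primary screens, 11-point in follow-ups.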"}, "[2]": {"assay": "qHTS of pediatric cancer cell lines to identify multiple opportunities for drug repurposing: Confirmatory screen for SK-N-SH cells (AID 1347129)", "outline": "as §1"}, "[3]": {"test_system": "Zika virus NS2B-NS3 protease", "assay": "Primary screen GU AMC qHTS for Zika virus inhibitors (AID 1347154)", "outline": "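Fluorogenic AMC-substrate cleavage by noncovalent NS2B-NS3 protease complex (25 nM, pH 8.0 Tris buffer with Tween 20) followed for 15 minutes at room temperature (~20% conversion). Percent inhibition from ex340/em450 signal change, fitted by 4-parameter Hill equation.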"}, "[4]": {"biological_target": "N-terminal Xaa-Pro-Lys N-methyltransferase 1 (Homo sapiens) (UniProt Q9BV86)", "sequence (Q9BV86 whole entry, looked up)": "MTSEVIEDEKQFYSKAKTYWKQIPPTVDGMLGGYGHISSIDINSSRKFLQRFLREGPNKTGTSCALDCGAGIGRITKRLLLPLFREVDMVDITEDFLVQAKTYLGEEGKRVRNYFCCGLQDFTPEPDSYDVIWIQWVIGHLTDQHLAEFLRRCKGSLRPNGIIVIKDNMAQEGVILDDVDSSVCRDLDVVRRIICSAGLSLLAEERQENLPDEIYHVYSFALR", "assay": "qHTS Assay for Inhibitors of N-terminal methyltransferase 1 (NTMT1): LOPAC validation of the NTMT1 SAHH-coupled ThioGlo3 Assay (AID 1347143)", "outline": "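Inhibition of NTMT1 methylation of peptide SPKRIA is followed by converting SAH with SAHH and labelling the released thiol with ThioGlo3. Plates are read at 340/450nm before and 30 min after reagent addition, both at room temperature.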"}, "[5]": {"assay": "qHTS of pediatric cancer cell lines to identify multiple opportunities for drug repurposing: Confirmatory screen for Saos-2 cells (AID 1347127)", "conditions": "Saos-2 osteosarcoma cell viability", "outline": "as §1"}, "[6]": {"test_system": "Zika virus NS2B-NS3 protease (unlinked)", "assay": "Optimization of GU AMC qHTS for Zika virus inhibitors: Unlinked NS2B-NS3 protease assay (AID 1347151)", "outline": "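Unlinked protease (25 nM final); buffer 10 mM Tris-HCl pH 8.0 + 0.01% Tween 20; AMC substrate; 15 min RT, dark; Δfluorescence normalized to no-inhibitor/no-enzyme controls; 4-parameter Hill fit.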"}, "[7]": {"biological_target": "Furin (Homo sapiens) (UniProt P09958)", "sequence (P09958 whole entry, looked up)": "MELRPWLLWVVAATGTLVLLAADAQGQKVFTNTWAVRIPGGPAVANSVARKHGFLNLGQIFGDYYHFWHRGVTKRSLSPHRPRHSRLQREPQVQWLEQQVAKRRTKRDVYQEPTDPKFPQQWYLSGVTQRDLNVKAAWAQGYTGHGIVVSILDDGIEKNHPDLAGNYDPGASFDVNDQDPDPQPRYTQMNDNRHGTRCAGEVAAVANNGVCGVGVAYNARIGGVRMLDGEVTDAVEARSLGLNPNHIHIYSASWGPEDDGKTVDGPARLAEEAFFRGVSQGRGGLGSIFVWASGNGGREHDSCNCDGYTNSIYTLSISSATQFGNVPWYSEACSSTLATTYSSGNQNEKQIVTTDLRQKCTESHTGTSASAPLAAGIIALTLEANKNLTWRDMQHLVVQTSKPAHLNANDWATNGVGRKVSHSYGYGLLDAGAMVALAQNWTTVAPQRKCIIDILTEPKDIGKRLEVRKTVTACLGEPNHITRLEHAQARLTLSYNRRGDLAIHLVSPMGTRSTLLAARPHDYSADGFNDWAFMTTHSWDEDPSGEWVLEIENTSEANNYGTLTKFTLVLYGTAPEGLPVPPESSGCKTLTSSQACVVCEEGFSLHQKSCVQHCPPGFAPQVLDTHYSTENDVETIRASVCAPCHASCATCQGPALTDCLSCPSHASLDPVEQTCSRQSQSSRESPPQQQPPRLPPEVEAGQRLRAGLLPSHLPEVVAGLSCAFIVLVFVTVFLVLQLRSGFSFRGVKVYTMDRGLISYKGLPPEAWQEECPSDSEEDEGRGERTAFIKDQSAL", "assay": "Furin counterscreen qHTS for Zika virus inhibitors (AID 1347149)", "outline": "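Fluorogenic cleavage of BOC-RVRR-AMC (2 microM final, Km ~15 µM) was monitored (ex 340, em 450 nm) at 37C after 15 min RT preincubation of 5 nM furin with compounds in HEPES pH 7.0 buffer with CaCl2 and Triton X-100. Percent inhibition was fitted to a 4-parameter Hill curve.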"}, "[8]": {"test_system": "Zika virus NS2B-NS3 protease (unlinked complex)", "assay": "Confirmatory screen GU AMC qHTS for Zika virus inhibitors (AID 1347153)", "outline": "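Noncovalent NS2B hydrophilic domain/NS3 protease complex (25 nM) in 10 mM Tris-HCl pH 8.0, 0.01% Tween 20 was preincubated 15 min at room temperature with compounds. Then 10 µM AMC substrate (Km 18.3 µM) was added; fluorescence was read over 15 min and fitted to a 4-parameter Hill equation.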"}, "[9]": {"assay": "Confirmatory screen NINDS Rhodamine qHTS for Zika virus inhibitors (AID 1347161)", "outline": "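qHTS dose-response: 25 nM linked protease, pH 8.0 Tris/Tween buffer, cpd titration, 15 min RT preinc, 1.5 microM Rhod110 peptide, 15 min reaction (~15% conversion), Ex480/Em540; 4-parameter Hill fit.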"}, "[10]": {"assay": "Vero cells viability qHTS for Zika virus inhibitors (AID 1347167)", "outline": "(§2)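 Compounds were tested in concentration series on cells grown in DMEM containing 4% FBS. After 24 to 48 hours, cellular ATP was measured by luminescence with CellTiter Glo.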"}, "[11]": {"assay": "HepG2 cells viability qHTS for Zika virus inhibitors (AID 1347168)", "outline": "as §2"}}, "note": "Results filed as inconclusive are left out. Entries that show only a call come without a potency. The source made the active and inactive calls. The call rests on the fitted dose curve; in most records, active means well fitted curve in the direction sought with a large enough effect; inconclusive means small, poorly fitted or top-dose-only effect, or another doubt; inactive means no such curve, though single readings can be large; an effect the other way counts as inactive or inconclusive.", "data": [{"smiles": "CCOC(=O)c1ccccc1O", "values": [{"measurement": "Potency", "setting": "[1]", "value": "inactive"}, {"measurement": "Potency", "setting": "[2]", "value": "inactive"}, {"measurement": "Potency", "setting": "[3]", "value": "inactive"}]}, {"smiles": "CC[C@H]1OC(=O)[C@H](C)C(O[C@H]2C[C@@](C)(OC)[C@@H](O)[C@H](C)O2)[C@H](C)[C@@H](OC2O[C@H](C)C[C@H](N(C)C)[C@H]2O)[C@](C)(O)C[C@@H](C)CN(C)[C@H](C)[C@@H](O)[C@]1(C)O", "note": "(stereo partly specified)", "values": [{"measurement": "Potency", "setting": "[4]", "value": "inactive"}]}, {"smiles": "C[N+](C)(C)CCOP(=O)(O)OP(=O)([O-])OC[C@H]1O[C@@H](n2ccc(N)nc2=O)[C@H](O)C1O", "note": "(stereo partly specified)", "values": [{"measurement": "Potency", "setting": "[4]", "value": "inactive"}]}, {"smiles": "CCCSc1ccc2nc(NC(=O)OC)[nH]c2c1", "values": [{"measurement": "Potency", "setting": "[5]", "value": "1.58 µM (active)"}, {"measurement": "Potency", "setting": "[1]", "value": "2.51 µM (active)"}, {"measurement": "Potency", "setting": "[2]", "value": "6.31 µM (active)"}, {"measurement": "Potency", "setting": "[3]", "value": "inactive"}]}, {"smiles": "Nc1nc(Nc2ccccc2)nc2c1ncn2[C@@H]1O[C@H](CO)C(O)[C@H]1O", "note": "(stereo partly specified)", "values": [{"measurement": "Potency", "setting": "[4]", "value": "39.8 µM (active)"}]}, {"smiles": "Cc1cn([C@H]2CC(N=[N+]=[N-])[C@@H](CO)O2)c(=O)[nH]c1=O", "note": "(stereo partly specified)", "values": [{"measurement": "Potency", "setting": "[4]", "value": "inactive"}]}, {"smiles": "CCCC(CCC)C(=O)OC1CC2CCC(C1)[N+]2(C)C", "note": "(stereo unspecified)", "values": [{"measurement": "Potency", "setting": "[4]", "value": "inactive"}]}, {"smiles": "CNc1ncnc2c1ncn2[C@@H]1O[C@H](CO)C(O)[C@H]1O", "note": "(stereo partly specified)", "values": [{"measurement": "Potency", "setting": "[4]", "value": "inactive"}]}, {"smiles": "Brc1cc2c(cc1[C@H]1Nc3ccccc3[C@H]3C=CC[C@H]31)OCO2", "values": [{"measurement": "Potency", "setting": "[4]", "value": "inactive"}]}, {"smiles": "C=C/C(C)=C/[C@@]1(C)SC(=O)C(C)=C1O", "values": [{"measurement": "Potency", "setting": "[4]", "value": "inactive"}]}, {"smiles": "N#C/C(=C\\c1ccc(O)c(O)c1)C(=O)c1ccc(O)c(O)c1", "values": [{"measurement": "Potency", "setting": "[4]", "value": "31.6 µM (active)"}]}, {"smiles": "COc1cccc2c1C(=O)c1c(O)c3c(c(O)c1C2=O)C[C@@](O)(C(=O)CO)C[C@@H]3O[C@H]1C[C@H](N)[C@H](O[C@@H]2CCCCO2)[C@H](C)O1", "values": [{"measurement": "Potency", "setting": "[2]", "value": "2.35 µM (active)"}]}, {"smiles": "CN(C)c1ccc(C(=C2C=CC(=[N+](C)C)C=C2)c2ccccc2)cc1", "values": [{"measurement": "Potency", "setting": "[5]", "value": "0.522 µM (active)"}, {"measurement": "Potency", "setting": "[1]", "value": "2.61 µM (active)"}, {"measurement": "Potency", "setting": "[2]", "value": "1.32 µM (active)"}, {"measurement": "Potency", "setting": "[3]", "value": "inactive"}]}, {"smiles": "CC[C@@H](C)[C@H]1O[C@]2(CC[C@@H]1C)C[C@@H]1C[C@@H](C/C=C(\\C)[C@@H](O[C@H]3C[C@H](OC)[C@@H](O[C@H]4C[C@H](OC)[C@@H](O)[C@H](C)O4)[C@H](C)O3)[C@@H](C)/C=C/C=C3\\CO[C@@H]4[C@H](O)C(C)=C[C@@H](C(=O)O1)[C@]34O)O2", "values": [{"measurement": "Potency", "setting": "[4]", "value": "inactive"}]}, {"smiles": "COC(=O)c1nc(Cl)c(Cl)nc1N", "values": [{"measurement": "Potency", "setting": "[5]", "value": "2.61 µM (active)"}, {"measurement": "Potency", "setting": "[1]", "value": "18.5 µM (active)"}, {"measurement": "Potency", "setting": "[2]", "value": "4.69 µM (active)"}, {"measurement": "Potency", "setting": "[3]", "value": "10 µM (active)"}]}, {"smiles": "COC1=C(OC)C(=O)c2ccccc2C1=O", "values": [{"measurement": "Potency", "setting": "[4]", "value": "inactive"}, {"measurement": "Potency", "setting": "[6]", "value": "inactive"}]}, {"smiles": "[O-][n+]1ccccc1SSc1cccc[n+]1[O-]", "values": [{"measurement": "Potency", "setting": "[5]", "value": "1.82 µM (active)"}, {"measurement": "Potency", "setting": "[2]", "value": "3.23 µM (active)"}, {"measurement": "Potency", "setting": "[3]", "value": "inactive"}]}, {"smiles": "N=C1N=C(N)c2cc3ccccc3cc21", "values": [{"measurement": "Potency", "setting": "[1]", "value": "42.7 µM (active)"}, {"measurement": "Potency", "setting": "[2]", "value": "38.2 µM (active)"}, {"measurement": "Potency", "setting": "[3]", "value": "23.3 µM (active)"}]}, {"smiles": "COC(=O)Nc1nc2ccc(C(=O)C3CC3)cc2[nH]1", "values": [{"measurement": "Potency", "setting": "[5]", "value": "1.31 µM (active)"}, {"measurement": "Potency", "setting": "[1]", "value": "1.31 µM (active)"}, {"measurement": "Potency", "setting": "[3]", "value": "inactive"}]}, {"smiles": "CC(C)(C)NCC(O)COc1nsnc1N1CCOCC1", "note": "(stereo unspecified)", "values": [{"measurement": "Potency", "setting": "[4]", "value": "inactive"}]}, {"smiles": "CO[C@H]1O[C@@H]2O[C@]3(C)CC[C@@H]4[C@@H](C)CC[C@H]([C@H]1C)[C@]24OO3", "values": [{"measurement": "Potency", "setting": "[4]", "value": "inactive"}]}, {"smiles": "Nc1nc(SCc2ccc([N+](=O)[O-])cc2)c2ncn([C@@H]3O[C@H](CO)C(O)[C@H]3O)c2n1", "note": "(stereo partly specified)", "values": [{"measurement": "Potency", "setting": "[4]", "value": "inactive"}]}, {"smiles": "O=[N+]([O-])c1ccc(CSc2ncnc3c2ncn3[C@@H]2O[C@H](CO)C(O)[C@H]2O)cc1", "note": "(stereo partly specified)", "values": [{"measurement": "Potency", "setting": "[4]", "value": "inactive"}]}, {"smiles": "Oc1c(Br)cc(Br)c2cccnc12", "values": [{"measurement": "Potency", "setting": "[1]", "value": "inactive"}, {"measurement": "Potency", "setting": "[3]", "value": "inactive"}]}, {"smiles": "CC(C)c1cccc(C(C)C)c1N1C(=O)c2ccc(O)cc2C1=O", "values": [{"measurement": "Potency", "setting": "[4]", "value": "inactive"}, {"measurement": "Potency", "setting": "[6]", "value": "inactive"}]}, {"smiles": "O=C(CCCCCN1CCN(c2ccccc2-c2ccccc2)CC1)NC1CCCc2ccccc21", "note": "(stereo unspecified)", "values": [{"measurement": "Potency", "setting": "[4]", "value": "79.4 µM (active)"}]}, {"smiles": "CCCCC#Cc1nc(NC)c2ncn([C@@H]3O[C@H](CO)[C@@H](O)C3O)c2n1", "note": "(stereo partly specified)", "values": [{"measurement": "Potency", "setting": "[4]", "value": "39.8 µM (active)"}]}, {"smiles": "C[C@H](Cc1ccccc1)Nc1ncnc2c1ncn2[C@@H]1O[C@H](CO)C(O)[C@H]1O", "note": "(stereo partly specified)", "values": [{"measurement": "Potency", "setting": "[4]", "value": "inactive"}]}, {"smiles": "CO/N=C(\\C(=O)N[C@@H]1C(=O)N2C(C(=O)O)=C(COC(C)=O)CS[C@H]12)c1csc(N)n1", "note": "(stereo in doubt)", "values": [{"measurement": "Potency", "setting": "[4]", "value": "inactive"}]}, {"smiles": "Nc1ccc([N+](=O)[O-])cc1O", "values": [{"measurement": "Potency", "setting": "[1]", "value": "inactive"}, {"measurement": "Potency", "setting": "[2]", "value": "inactive"}, {"measurement": "Potency", "setting": "[3]", "value": "inactive"}]}, {"smiles": "NCC1OC(OC2C(O)[C@@H](OC3C(O)C(N)CC(N)C3OC3OC(CO)C(O)C(O)C3N)O[C@@H]2CO)C(N)C(O)C1O", "note": "(stereo partly specified)", "values": [{"measurement": "Potency", "setting": "[4]", "value": "inactive"}]}, {"smiles": "C=C[C@H]1CN2CC[C@@H]1C[C@H]2[C@H](O)c1ccnc2ccc(OC)cc12", "values": [{"measurement": "Potency", "setting": "[4]", "value": "56.2 µM (active)"}]}, {"smiles": "COc1ccc(/C=C/c2nc(NCCCN(C)C)c3ccccc3n2)cc1", "values": [{"measurement": "Potency", "setting": "[4]", "value": "50.1 µM (active)"}, {"measurement": "Potency", "setting": "[7]", "value": "24.1 µM (active)"}, {"measurement": "Potency", "setting": "[6]", "value": "26.7 µM (active)"}, {"measurement": "outcome", "setting": "[8]", "value": "inactive"}, {"measurement": "Potency", "setting": "[9]", "value": "inactive"}, {"measurement": "outcome", "setting": "[10]", "value": "inactive"}, {"measurement": "outcome", "setting": "[11]", "value": "inactive"}]}]}
